# Among all 300,000 compounds or so, about 3,200 (1.1%) were called active. The entries come from a sample that favours actives as a whole. A number with no mark means an inactive call. No stated cut-off is given here; in the data, active means inhibition above about 75%; inconclusive means no clear call, values can overlap the other calls; inactive means below that; tested in HMLE shEcad cells.
# Test: growth suppression of cancer stem-like cells – cell-based, luminescence, primary screen (AID 2717)
# Details: cancer stem cell-like cells viability, at 7.5 µM, hits give high values
row,Structure (SMILES),inhibition
1,CCSc1nnc(NC(=O)c2ccc(C)cc2)s1,15.4%
2,Oc1ccc(CN2CCN(c3ncccn3)CC2)cc1,-8.35%
3,Cn1cccc1C(=O)OCC(=O)NCCc1ccccc1,6.32%
4,CN1C(=O)/C(=C/c2ccc(C(=O)NC3CCCC3)cc2)Oc2ccccc21,2.95%
5,Cc1cc(Cl)ccc1NNC(=O)c1snnc1C,75.1% (active)
6,O=C(NN=Cc1ccc(N2CCOCC2)cc1)c1cc2ccccc2cc1O,10.1%
7,Cc1ccc(C)c(NC(=O)COC(=O)c2nn(C)c(=O)c3ccccc23)c1,-4.9%
8,CCN1/C(=C\c2ccc3ccccc3[n+]2CC)Sc2cc(C)ccc21,89.1% (active)
9,O=C(COc1cccnc1[N+](=O)[O-])Nc1ccc(Cl)cc1F,-1.01%
10,O=C(Nc1ccncc1)c1ccc(Cl)c([N+](=O)[O-])c1,2.54%
11,O=c1[nH]n(-c2ccc([N+](=O)[O-])cc2)c(=O)c2ccccc12,-17.2%
12,CCN1C(=O)/C(=C\N2CCOCC2)SC1=S,-22.1%
13,O=S(=O)(Nc1ncnc2sccc12)c1cccc(F)c1,-7.13%
14,CCOC(=O)[C@H]1[C@H]2COc3ccc(Cl)cc3[C@@H]2N2C(=O)c3cc(C)ccc3NC(=O)[C@@]12C,-10.6%
15,COc1ccc(CNC(=O)COC(=O)c2sccc2C)cc1OC,0.384%
16,O=C1N[C@@H](c2ccccc2)COC(=O)[C@H](Cc2ccc(F)cc2)C/C=C\C[C@@H]1CC(=O)N(CCO)Cc1ccccc1,9.15%
17,CN(C)c1ccc(/C=C/C(=O)c2ccc(O)cc2)cc1[N+](=O)[O-],26.4%
18,CCc1ccc(NC(=O)COC(=O)c2cccs2)cc1,-11.1%
19,CC(C)NC(=O)Nc1cccc2c1O[C@H](CN(C)S(=O)(=O)c1cccs1)[C@@H](C)CN([C@H](C)CO)C2=O,-18%
20,COc1ccc(S(=O)(=O)NC(C)C(=O)Nc2cccc([N+](=O)[O-])c2)cc1 (stereo unspecified),-2.67%
21,Cc1ccc(CNC(=O)CC(NC(=O)c2ccccc2)c2ccccc2)cc1 (stereo unspecified),-10.4%
22,CC(=O)Oc1ccccc1C(=O)Nc1ncc([N+](=O)[O-])s1,76.2% (active)
23,COc1cccc(NC(=O)COc2cccnc2[N+](=O)[O-])c1,-14.1%

row,Structure (SMILES),inhibition
1,Cc1ccc(-c2csc(NC3OC(=O)c4ccccc43)n2)cc1 (stereo unspecified),-24.8%
2,Nn1c(SCC(=O)NC2CCCc3ccccc32)nnc1C1CC1 (stereo unspecified),-20.9%
3,COc1ccc(C=Nc2cccc3ncccc23)cc1,-1.64%
4,CC(C)(C)OC(=O)CNC(=O)c1[nH]cnc1C(=O)N[C@@H](CCCCN)C(=O)OC(C)(C)C,-4.68%
5,CN(CC(=O)Nc1ccc(OC(F)F)cc1)S(=O)(=O)/C=C/c1ccccc1,7.09%
6,CC(C)CC1(C)NC(=O)N(CC(=O)Nc2ccc3c(c2)OCCO3)C1=O (stereo unspecified),-19%
7,COc1cccc2sc(NNC(=O)c3nc4ccccc4s3)nc12,103% (active)
8,COc1ccc(C2=NN(c3nc4ccccc4s3)C(=O)C2)cc1,81.2% (active)
9,COc1ccc(Cc2nnc(N/N=C/c3ccccc3O)[nH]c2=O)cc1OC,106% (active)
10,O=C(CNC(=O)c1ccco1)NNC(=O)c1ccc(Br)cc1,5.78%
11,CN(Cc1ccc(F)cc1)C(=O)CN1C(=O)c2ccccc2S1(=O)=O,1.87%
12,Cc1ccc(Br)c(NS(=O)(=O)c2cccc(C(=O)N3CCNC(=O)C3)c2)c1,-15.2%
13,O=S(=O)([N-]c1nc2ccccc2nc1-[n+]1ccc(Cc2ccccc2)cc1)c1ccc(Br)s1,98.5% (active)
14,COc1ccc(CCNc2nc(C)cc(C)n2)cc1OC,-36.8%
15,COc1cc(/C=C(\C#N)c2nc3ccccc3[nH]2)ccc1O,33.3%
16,Cc1ccc(C2(C)NC(=O)N(CC(=O)N3CC(=O)Nc4ccccc43)C2=O)cc1 (stereo unspecified),-12.5%
17,COc1ccc(C(=O)Nc2cc(S(=O)(=O)N3CCCC3)ccc2Cl)cc1,7.7%
18,Cc1cccc(-c2oc3ccc(-c4ccc5c(c4)OCO5)cc3c2C#Cc2cncn2C)c1,94.9% (active)
19,COc1cc(OC)c(C(=O)NNC(=O)c2ccccc2-n2cccc2)cc1OC,17.7%
20,C[C@H]1COC(=O)[C@H](CC(=O)OC(C)(C)C)C/C=C\C[C@@H](CC(=O)N[C@H](CO)Cc2ccccc2)C(=O)N1,-29.3%
21,Cc1c(O)c(C)c2c(c1O)C(=O)C[C@@H](c1ccccc1)O2,1.32%
22,COc1ccc(-c2oc(/N=C/N3CCCC3)c(C#N)c2-c2ccc(OC)cc2)cc1,-4.12%
23,CN(C)c1ccc(/C=C/C(=O)c2ccc(C(C)(C)C)cc2)cc1[N+](=O)[O-],75.4% (active)

row,Structure (SMILES),inhibition
1,Cc1ccc(S(=O)(=O)NCC(=O)NNC(=O)c2ccc(Br)cc2)cc1C,1.69%
2,O=C(Cc1nc2ccccc2[nH]c1=O)c1ccc(Cl)cc1,-22.9%
3,N#Cc1c(/N=C/N2CCCC2)oc(-c2ccccc2)c1-c1ccccc1,127% (active)
4,O=C(Nc1cc(S(=O)(=O)N2CCCCC2)ccc1Cl)C1COc2ccccc2O1 (stereo unspecified),-13.5%
5,CCN(C(=O)COC(=O)c1ccccc1O)c1cccc2ccccc12,-18.3%
6,O=C(/C=C/Sc1ncn[nH]1)c1ccc(Cl)cc1,112% (active)
7,O=C(COC(=O)c1ccc(F)cc1)NCC1COc2ccccc2O1 (stereo unspecified),-14.2%
8,O=C(OCC(=O)N1CCN(c2ccccc2)CC1)c1ccc([N+](=O)[O-])s1,0.421%
9,CCCCC(=O)Nc1nc(C)c(-c2csc(Nc3ccc(Cl)cc3)n2)s1,63.1%
10,CCOC(=O)c1c(-c2ccccc2)oc2cc(Br)c(O)c(C=O)c12,100% (active)
11,COc1ccc(C(=O)C(C)OC(=O)c2cccc(S(=O)(=O)Nc3c(C)n(C)n(-c4ccccc4)c3=O)c2)cc1 (stereo unspecified),-12.3%
12,N#Cc1ccc(CN2CCN(CC(=O)Nc3ccccc3C(=O)NC3CC3)CC2)cc1,-9.82%
13,O=C1NC(=Nc2ccc(Cl)cc2)SC1Cc1cccc(Cl)c1Cl (stereo unspecified),76.5% (active)
14,O=C(CC1NCCc2ccccc21)Nc1cccc(Cl)c1 (stereo unspecified),7.22%
15,CN(CCc1ccccc1)C(=O)c1cccc(NC(=O)Cc2ccc([N+](=O)[O-])cc2)c1,-6.88%
16,O=C(/C(=C/c1cccc(Cl)c1)c1nc2ccccc2[nH]1)c1ccccc1,79.9% (active)
17,O=[N+]([O-])c1cc(S(=O)(=O)NCCc2ccccn2)ccc1Cl,-19.2%
18,Cc1c(C(=O)N2CCCc3ccccc32)sc2nc(-c3ccccc3)cn12,36.7%
19,Cc1ccc(-n2[nH]c(C)c(/C=N/NC(=O)c3cccc([N+](=O)[O-])c3)c2=O)cc1C,104% (active)
20,COc1cccc(/C=N/Nc2cc(C)nc(-c3ccccc3O)n2)c1O,12.2%
21,O=C(Nc1cc(S(=O)(=O)Nc2ccc(Cl)cc2)ccc1O)c1ccc(F)cc1F,18.9%
22,CSc1nnc(NC(=O)c2nc(S(=O)(=O)Cc3ccc(C)cc3)ncc2Cl)s1,104% (active)
23,CC(C)(C)OC(=O)C[C@@H]1C/C=C\C[C@@H](CC(=O)N[C@H](CO)Cc2ccccc2)C(=O)NC[C@@H](c2ccccc2)OC1=O,0.463%

row,Structure (SMILES),inhibition
1,N#CCSc1nc2ccc(N3CCOCC3)cc2c(=O)n1CCc1ccccc1,77.9% (active)
2,Cc1ccc(-c2nc3ccccc3[nH]2)cc1NC(=O)c1sc2ccccc2c1Cl,6.88%
3,COc1ccc(-c2nc3cnccn3c2NC(C)(C)CC(C)(C)C)cc1O,0.145%
4,COc1ccc(Br)cc1C(=O)Nc1cccc(C)c1C,-31%
5,O=[N+]([O-])c1cc(S(=O)(=O)Nc2cccc(Cl)c2)ccc1N=Nc1c(O)[nH]c2ccccc12,96.2% (active)
6,CCN(C(=O)CSc1nnnn1-c1ccc(OC)cc1)C1CCS(=O)(=O)C1 (stereo unspecified),-11.6%
7,C[C@H](CO)N1C[C@H](C)[C@@H](CN(C)S(=O)(=O)c2ccc(F)cc2)Oc2ccc(NC(=O)CCC(F)(F)F)cc2C1=O,4.59%
8,COc1ccc(Oc2c(Cl)cnn(-c3ccccc3)c2=O)cc1,22%
9,CC[C@@H]1Cc2cc(O)ccc2C2=C1c1ccc(O)cc1C[C@H]2CC,102% (active)
10,COc1ccc2c(c1)CCNC2Cc1ccc(OC)c(O)c1 (stereo unspecified),10.2%
11,COCCN(CCOC)S(=O)(=O)NC[C@H]1O[C@@H](n2cnc3c(N)ncnc32)[C@H](O)[C@@H]1O,2.3%
12,Cc1c(C(=O)N2CCCc3ccccc32)oc2ccccc12,-3.96%
13,Cc1ccc(C(=O)Nc2ccc3c(c2)OCCO3)cc1S(=O)(=O)N1CCOCC1,-3.87%
14,CCN(CC)c1ccc(/C=N/NC(=O)c2cnccn2)c(O)c1,102% (active)
15,Cc1ccc(C(=O)NCC(=O)NC2CC2)cc1,-14.8%
16,CN(c1ccccc1)S(=O)(=O)c1cc(C(=O)N2CCN(c3ncccn3)CC2)ccc1Cl,3.3%
17,O=C(Nc1ccccc1Cl)Nn1cnnc1,-3.82%
18,CCCCNc1nc2c(c(=O)n(C)c(=O)n2C)n1Cc1cccc(OC)c1,-3.15%
19,N#Cc1nc(-c2cccc3ccccc23)oc1N,8.01%
20,O=C(COC(=O)c1c2c(nc3ccccc13)/C(=C\c1cccs1)CCC2)Nc1ccccc1Cl,73.5%
21,CC[C@H]1CN2CCc3cc(OC)c(OC)cc3[C@@H]2C[C@@H]1C[C@H]1NCCc2cc(OC)c(OC)cc21,76.3% (active)
22,COc1ccc(-c2n[nH]c(C)c2-c2ccccc2OC)c(O)c1,2.11%
